Whole data set: some 68,000 sequences, median “fluorescence intensity (a.u.)” near 9,100, cut for the highest 2% near 16,000. What follows is part of a selection rich in the highest values, with near analogues and random picks from the rest.

Chain of OsWRKY34 (Q0JBA9 entry or part of it): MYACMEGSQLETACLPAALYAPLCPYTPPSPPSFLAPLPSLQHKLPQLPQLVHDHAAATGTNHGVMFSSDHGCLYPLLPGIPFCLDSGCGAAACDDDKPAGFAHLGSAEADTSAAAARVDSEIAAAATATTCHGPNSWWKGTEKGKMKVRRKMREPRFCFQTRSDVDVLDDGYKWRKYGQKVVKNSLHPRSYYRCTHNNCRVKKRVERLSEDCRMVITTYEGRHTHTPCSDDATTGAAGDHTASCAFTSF

The experiment addresses OsWRKY34 (Oryza sativa, UniProt Q0JBA9 1-250). The experiment in a line: protein-binding microarray (RPBM); PBS, 2% BSA, 51.3 ng/ul salmon testes DNA, 50 uM zinc acetate, 200 nM TF, 25 C, 1 h; high values mean tight binding. The following applies: protein: recombinant; tags: N-terminal polyhistidine and DsRed monomer fusion (pET32a); label: CyDye5-dUTP incorporated in the synthesized complementary strand; 3' TTTTT single-stranded linker to array surface; dsDNA, one strand shown. A digest of the protocol: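 The binding signal is fluorescence intensity per feature, in arbitrary units, read on an Axon 4000B scanner. Polyhistidine- and DsRed-tagged transcription factors (N-terminal fusions) from E. coli BL21-CodonPlus were purified on Ni–NTA and applied at 200 nM for 1 h at 25 °C to a double-stranded, BSA-blocked custom Agilent array in buffer with 50 µM zinc acetate.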
“GGTGGTTCTTGCTTCACACAATCTGGCGCGCTTCAGAACACGGAGTCACCTAGTGCAG”: the binding signal is 13300 fluorescence intensity (a.u.).

Consider “TCTATTTTATAATCGGTGTGTTTGACTGGTATTTTTTAGCCGGAGTCACCTAGTGCAG”, for which the binding signal is 8930 fluorescence intensity (a.u.).

On to “CGCCCCTTGATTCGCCTCGTTTTTTCTTTTCCCTTTTTTTCGGAGTCACCTAGTGCAG”, for which the binding signal was 9920 fluorescence intensity (a.u.).

Turning to “GTAAATTATGTATGACGCGGTTGACTTTTTATTAACGTTTCGGAGTCACCTAGTGCAG”, the binding signal is 16800 fluorescence intensity (a.u.).

As for “TTCGTTGTACTTACCATCGTTGTTTAGTTTGATTTTTTTTCGGAGTCACCTAGTGCAG”, the binding signal is 8950 fluorescence intensity (a.u.).

Take “TGTGTGTGTATATATATGTAGCCTGTTCGCACATCATCTTCGGAGTCACCTAGTGCAG”: the binding signal was 13600 fluorescence intensity (a.u.).

“CTCCTCGCCTTCTTCTCCATCTCCATCTCGCATCTTCTCTCGGAGTCACCTAGTGCAG”: the binding signal is 11400 fluorescence intensity (a.u.).

In the case of “GGAGTGTTTCTGTTGTTGCATGTGATGAGTGCATTATCATCGGAGTCACCTAGTGCAG”, the binding signal was 11000 fluorescence intensity (a.u.).

On to “AACCCGTTCACACACATTGTCAGGGACCAGCTCATTACTTCGGAGTCACCTAGTGCAG”, for which the binding signal is 10400 fluorescence intensity (a.u.).

As to “GTCGGTGGAGCGGCCCTTTTTATTTCTGTGGGAGGAGGGTCGGAGTCACCTAGTGCAG”, the binding signal is 9300 fluorescence intensity (a.u.).

Turning to “AGTCAAATTTGTTTTTTTTCGTTGCAACTTGTATAATTTACGGAGTCACCTAGTGCAG”, the binding signal was 9430 fluorescence intensity (a.u.).

Turning to “ATCCAGTGAGCTCGAGGCTTCCCATCTATCCGCCGTTGGTCGGAGTCACCTAGTGCAG”, the binding signal is 8260 fluorescence intensity (a.u.).

For the sequence “TTTAAATAAAACGAATGGTCAAACGTTGATAAAAAGTCAACGGAGTCACCTAGTGCAG”, the binding signal was 13300 fluorescence intensity (a.u.).

“CTCTGTCCTATTGGAACATTTCTCTGAAGCAACACCATATCGGAGTCACCTAGTGCAG”: the binding signal is 9340 fluorescence intensity (a.u.).

In the case of “GGTCTGGTTCTTCTTGATGCGAGGCTAGCTGACGTTTTTTCGGAGTCACCTAGTGCAG”, the binding signal was 17200 fluorescence intensity (a.u.).

For “GGATTTTCTTCCGATCTCGCTTCCACCTCGCCGCCTCGCCCGGAGTCACCTAGTGCAG”, the binding signal was 9120 fluorescence intensity (a.u.).

On to “CCACTGCATACCAACACCAACCACTGTACTAGCACTACTACGGAGTCACCTAGTGCAG”, for which the binding signal is 8980 fluorescence intensity (a.u.).

Consider “TCGTTGACTTTTTAACCAACGTTTAACCATTCGTCTTATTCGGAGTCACCTAGTGCAG”, for which the binding signal is 18600 fluorescence intensity (a.u.).

In the case of “TATATGTAAGCTACTTTTGTCCTATACATAAATTACTTTTCGGAGTCACCTAGTGCAG”, the binding signal is 8580 fluorescence intensity (a.u.).

For the sequence “CCTATGAAGAAACTTACGCTGACGGCTGACCTAAACGTGCCGGAGTCACCTAGTGCAG”, the binding signal was 11000 fluorescence intensity (a.u.).

As for “GCAACCACTGTCTCGCTCTCCGCCGCCATCGCCGCCGCCGCGGAGTCACCTAGTGCAG”, the binding signal was 10500 fluorescence intensity (a.u.).

“TTGGTGACTAAGCAGCTAGCTCATATTCCGTTTCAGCTTCCGGAGTCACCTAGTGCAG”: the binding signal was 9770 fluorescence intensity (a.u.).

Regarding “AGGGGAGGTAGGTAAGAAGATTGAACAGTGGAGGGTTGTACGGAGTCACCTAGTGCAG”, the binding signal is 9840 fluorescence intensity (a.u.).

On to “ATGGGAGGTGGGTGGTACCGTGGTGGTGGTCGCAGATCTGCGGAGTCACCTAGTGCAG”, for which the binding signal is 27200 fluorescence intensity (a.u.).

Regarding “AAAATGTTGTTTTTTTCTTCACTTTTGTTTTCCTTTTTTTCGGAGTCACCTAGTGCAG”, the binding signal is 9300 fluorescence intensity (a.u.).

As for “TTTCGACTAACGTTTGACCATTCGTTTTATTCAAAATTTTCGGAGTCACCTAGTGCAG”, the binding signal is 8880 fluorescence intensity (a.u.).

Consider “CTTTGCTCACTCTTTCTTTTCTCTTCAGGTCTCCATTCTTCGGAGTCACCTAGTGCAG”, for which the binding signal is 12200 fluorescence intensity (a.u.).

Take “CCTCCGCTTCTTCGCCGCCGCCGCCATCCCGCCCTAGCGACGGAGTCACCTAGTGCAG”: the binding signal is 9070 fluorescence intensity (a.u.).

Take “AAACAATCCGACGGCCCGTATTCCGTGGTCCACGGCCACGCGGAGTCACCTAGTGCAG”: the binding signal is 9020 fluorescence intensity (a.u.).

On to “TCAGTCTGTACACGCCTACACCAGAGTCCAGTGGTCCTAACGGAGTCACCTAGTGCAG”, for which the binding signal was 8100 fluorescence intensity (a.u.).

Turning to “TTAATGTATGACGCCGTTGACTTTTTAATAAACGTTTGACCGGAGTCACCTAGTGCAG”, the binding signal was 40900 fluorescence intensity (a.u.).

“GTGTGTTTTTCTGCCATTTTTCGCCTTAGGTCTTCGCAATCGGAGTCACCTAGTGCAG”: the binding signal is 12300 fluorescence intensity (a.u.).

Consider “TCAACTGTACTGTACTCCACTCGCCGCACACACTGACACACGGAGTCACCTAGTGCAG”, for which the binding signal is 11200 fluorescence intensity (a.u.).

In the case of “CCTCATTAGCTAGCTTTTTAGGGTGGGGAAGGCCCTTTACCGGAGTCACCTAGTGCAG”, the binding signal is 12700 fluorescence intensity (a.u.).

For “ACTGTCTCGTATTCTATTCCTCATTCCTTCTCTTTTTTTCCGGAGTCACCTAGTGCAG”, the binding signal is 19600 fluorescence intensity (a.u.).

In the case of “CGACTTTGTTTTACCATTGTTTTTTTTGTCTTGTTTTAGTCGGAGTCACCTAGTGCAG”, the binding signal is 10600 fluorescence intensity (a.u.).

Turning to “TCCTCTACTGGTTCTACGTCTTCTCATAATCAACCCAAATCGGAGTCACCTAGTGCAG”, the binding signal is 11700 fluorescence intensity (a.u.).

“TCTGCGCTCCCGCATGCCGGCCGCTGAATCATCGTCAATCCGGAGTCACCTAGTGCAG”: the binding signal is 9000 fluorescence intensity (a.u.).

Regarding “GACTTTTCACGTAACGTTTGACCATTTATCTTATTTATAACGGAGTCACCTAGTGCAG”, the binding signal was 9970 fluorescence intensity (a.u.).

Take “CTCCCTCCGTTTCAAAATGTTTGACACCGTTGACTTTTTACGGAGTCACCTAGTGCAG”: the binding signal was 28300 fluorescence intensity (a.u.).

For “GTGGAGTGCGGTGGACGGAGCGGCGGGGCGGGGCGGTCAGCGGAGTCACCTAGTGCAG”, the binding signal was 16700 fluorescence intensity (a.u.).

For “CGTGGCCCATCTCCAATTCTCCAGTTGCTTCCTTTTCGTTCGGAGTCACCTAGTGCAG”, the binding signal was 12600 fluorescence intensity (a.u.).

“TGGTTTTTCATTTTGTGTGCGTGTGCACGTTTGTGTGGGGCGGAGTCACCTAGTGCAG”: the binding signal was 12700 fluorescence intensity (a.u.).

Take “CTGTTGTTCTGTATATTGTGGTGGGTGTTGATTTGCGGGTCGGAGTCACCTAGTGCAG”: the binding signal was 12800 fluorescence intensity (a.u.).

“AAATTTATTGTTTGGCTGGAAGACGTGGGGTTTTAAGAGGCGGAGTCACCTAGTGCAG”: the binding signal is 8370 fluorescence intensity (a.u.).

As for “CCGTGGTGGTACGCGCGCGCTGCGTACGTTTTTTTTTCTTCGGAGTCACCTAGTGCAG”, the binding signal is 9450 fluorescence intensity (a.u.).

As to “CTTATTTAGTTGGGGAAAATTTTTGGGTTTGTTTGTCACACGGAGTCACCTAGTGCAG”, the binding signal is 11600 fluorescence intensity (a.u.).

For “TGTGGTGTGCTTGAGGTGCTTTTGAGTTTTAAATAGATTACGGAGTCACCTAGTGCAG”, the binding signal was 8520 fluorescence intensity (a.u.).

In the case of “GATGTGGATTTGGGATGTTAATTTGATTTGGGATTTGGGGCGGAGTCACCTAGTGCAG”, the binding signal is 10600 fluorescence intensity (a.u.).

Turning to “ACCATCAAGTTCTGCTTTTCTTCCCCATGTTTTTTTGCCCCGGAGTCACCTAGTGCAG”, the binding signal is 10700 fluorescence intensity (a.u.).

For “GGAGGGTTAGATCACCAGGGGCGGGTTGATGCAAAAAATTCGGAGTCACCTAGTGCAG”, the binding signal was 17000 fluorescence intensity (a.u.).

Turning to “GTGGTGGTGGTGTGTGAGCTCGGGGCTTGGGGTTTTGCGGCGGAGTCACCTAGTGCAG”, the binding signal is 13300 fluorescence intensity (a.u.).

For the sequence “GTATCAGTGTATAAGTTTGAGCACCATTTTTCCATGATCTCGGAGTCACCTAGTGCAG”, the binding signal was 9200 fluorescence intensity (a.u.).

“GTTTCGTGGTGGTTGCTGGGCTTTTCGTTGGCGTGGGTGGCGGAGTCACCTAGTGCAG”: the binding signal was 11500 fluorescence intensity (a.u.).

Consider “GATATGCATTTTCCCTGCTTTCCCTGCTTTTCCCCTTTTTCGGAGTCACCTAGTGCAG”, for which the binding signal was 16400 fluorescence intensity (a.u.).

As to “ACCGTCTCATCTTCTTCTTCCTCCTCCTCTGATCTTCTCCCGGAGTCACCTAGTGCAG”, the binding signal is 8220 fluorescence intensity (a.u.).

For the sequence “CGGCGGGTGGGGCGGTGGCGGTGAGGGATGCGGTGGTGGCCGGAGTCACCTAGTGCAG”, the binding signal is 10700 fluorescence intensity (a.u.).

With “GTCACCCTTCACCACGGCCATCTTCTCCTCGCTCGCCGTCCGGAGTCACCTAGTGCAG”, the binding signal is 11200 fluorescence intensity (a.u.).

“GCTGCTGCTGCCGCCCGGCCGCCACCCGTGACCCGCGCCACGGAGTCACCTAGTGCAG”: the binding signal is 8860 fluorescence intensity (a.u.).

For “ACAAATGGTCAAACGTTGATAAAAAAGTCAACGGCGTCATCGGAGTCACCTAGTGCAG”, the binding signal is 20600 fluorescence intensity (a.u.).

Regarding “TTGGTTTTGGTTTGGGTGGTTGATGTGTGGGTGGTGGTGGCGGAGTCACCTAGTGCAG”, the binding signal is 19000 fluorescence intensity (a.u.).
